From PubChem BioAssay
Anthrax LF inh2 – Bacillus anthracis LF protease inhibitors, primary screen, biochemical, multiplex microsphere, MLPCN library. multiplex microsphere protease cleavage assay. 0.12% of 360,000 active. inhibition, % at 10 µM. AID 588501, 2011. Lethal factor (Bacillus anthracis), P15917
DUSP3 inh – VHR1 phosphatase inhibitors, primary screen, biochemical, absorbance, uHTS | recombinant VHR phosphatase, pNPP absorbance | inhibition, % at 13.3 µM | 0.52% of 290,000 active; in the data active = inhibition above about 50%
Target sequence (P51452 whole entry, looked up): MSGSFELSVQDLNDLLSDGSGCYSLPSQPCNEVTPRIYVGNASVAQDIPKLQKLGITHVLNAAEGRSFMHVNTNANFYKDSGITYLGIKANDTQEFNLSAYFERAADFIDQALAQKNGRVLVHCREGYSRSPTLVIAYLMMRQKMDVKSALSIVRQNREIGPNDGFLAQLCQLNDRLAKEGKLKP
MazF activator – activators of E. coli MazEF toxin-antitoxin RNase, primary screen, biochemical, fluorescence, uHTS. Endoribonuclease toxin MazF (Escherichia coli (strain K12)), P0AE70. FAM/BHQ RNA-DNA oligo cleavage fluorescence, 5 h. activation, % at 20 µM. 0.32% of 350,000 active. AID 504720, 2011; in the data active = activation above about 50%
Target sequence (P0AE70 whole entry, looked up): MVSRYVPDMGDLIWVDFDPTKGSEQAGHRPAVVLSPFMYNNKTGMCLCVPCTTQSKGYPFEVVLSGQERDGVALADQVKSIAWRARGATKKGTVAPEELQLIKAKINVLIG
Autofluor counter – counter-screen for toxin protease inhibitors: compound fluorescence; 3.1% of 360,000 active; fluorescence intensity (concentration not given with the values); compound autofluorescence counterscreen, microsphere flow cytometry; active compounds read high; in the data active = fluorescence intensity above about 16000; inconclusive = no clear call, values can overlap the other calls
BoNT F protease – BoNT/F light chain protease inhibitors, primary screen, biochemical, flow cytometry, MLPCN library; Multiplex microsphere protease cleavage assay; 0.22% of 360,000 active; AID 588497, 2011; inhibition, % at 10 µM; in the data active = inhibition above about 35%, passing the limit was not always enough; inconclusive = no clear call, values can overlap the other calls
BoNT A protease – BoNT/A light chain protease inhibitors, primary screen, biochemical, flow cytometry, MLPCN library; Botulinum neurotoxin type A light chain protease (Clostridium botulinum A str. ATCC 3502); multiplex microsphere protease substrate cleavage; inhibition, % at 10 µM; 0.17% of 360,000 active; AID 588499, 2011
Numbers stand for hits. Sampled rows, rich in hits. Any-hit rate of the full collection: about 4%. Rule as the data show it, unless noted: active = inhibition above about 30%; inconclusive = no clear call, values can overlap the other calls; inactive = below that.

`O=C1NN(c2ccccc2)C(=O)/C1=C\c1ccccc1OCC(=O)N1CCOCC1` gave Anthrax LF inh2 inactive, DUSP3 inh inactive, MazF activator inactive, Autofluor counter 21121, BoNT F protease inactive and BoNT A protease inactive.
`Cc1nn(CC(=O)Nc2ccc3c(c2)nc2n3CCOC2)c(=O)c2ccccc12` gave Anthrax LF inh2 inactive, DUSP3 inh inactive, MazF activator inactive, Autofluor counter 21862, BoNT F protease inactive and BoNT A protease inactive.
For Cc1csc(NC(=O)C2CCCO2)n1 (stereo not given) the results were Anthrax LF inh2 inactive, DUSP3 inh inactive, MazF activator inactive, Autofluor counter 21132, BoNT F protease inactive and BoNT A protease inactive.
`CCOC(=O)CC(=O)Nc1nnc(CC(C)C)s1` gave Anthrax LF inh2 inactive, DUSP3 inh inactive, MazF activator inactive, Autofluor counter inactive, BoNT F protease inactive and BoNT A protease inactive.
Screening COc1ccc(Cn2c(C)nc3c(c2=O)c2nc4ccccc4nc2n3Cc2ccco2)cc1 returned Anthrax LF inh2 inactive, MazF activator inactive, Autofluor counter inactive, BoNT F protease inactive and BoNT A protease inactive.
For CCN1C(=O)CSc2ccc(C(=O)OC)cc21 the results were Anthrax LF inh2 inactive, DUSP3 inh inactive, MazF activator inactive, Autofluor counter inactive, BoNT F protease inactive and BoNT A protease inactive.
Screening CCCNC(=O)C1CCN(c2ccc(S(=O)(=O)N3CCOCC3)cc2Cl)CC1 returned Anthrax LF inh2 inactive, DUSP3 inh 57, MazF activator inactive, Autofluor counter inactive, BoNT F protease inactive and BoNT A protease inactive.
For CCCn1c(SCC(=O)Nc2nnc(CC)s2)nnc1-c1ccco1 the results were Anthrax LF inh2 inactive, DUSP3 inh inactive, MazF activator inactive, Autofluor counter inactive, BoNT F protease inconclusive and BoNT A protease inactive.
Screening COc1cc(C(=O)Nc2ccc(Br)cc2C(=O)c2cc(OC)c(OC)c(OC)c2)cc(OC)c1OC returned Anthrax LF inh2 inactive, DUSP3 inh inactive, MazF activator inactive, Autofluor counter 24193, BoNT F protease inactive and BoNT A protease inactive.
Screening CC(C)=CCCC(C)CN(C)CCc1ccccn1 (stereo not given) returned Anthrax LF inh2 inactive, DUSP3 inh inactive, MazF activator inactive, Autofluor counter 21319, BoNT F protease inactive and BoNT A protease inactive.
CC(=O)N(CCN(C(C)=O)c1ccccc1)c1ccccc1 was read as Anthrax LF inh2 inactive, DUSP3 inh inactive, MazF activator inactive, Autofluor counter inactive, BoNT F protease inactive and BoNT A protease inactive.
COc1ccc(NC(=O)/C(=C\c2ccco2)NC(=O)c2ccco2)cc1 was read as Anthrax LF inh2 inactive, DUSP3 inh inactive, MazF activator inactive, Autofluor counter inactive, BoNT F protease inactive and BoNT A protease inactive.
Cc1c(NC(=O)CSc2nncc3ccccc23)c(=O)n(-c2ccccc2)n1C was read as Anthrax LF inh2 inactive, DUSP3 inh inactive, MazF activator inactive, Autofluor counter 20089, BoNT F protease inactive and BoNT A protease inconclusive.
c1ccc(COc2cccc(CN3CCCCC3)c2)cc1 was read as Anthrax LF inh2 inactive, DUSP3 inh inactive, MazF activator inactive, Autofluor counter inactive, BoNT F protease inactive and BoNT A protease inactive.
Screening COc1cccc(-c2nc(CS(=O)(=O)CC(=O)NCc3ccc4c(c3)OCO4)c(C)o2)c1 returned Anthrax LF inh2 inactive, DUSP3 inh inactive, MazF activator inactive, Autofluor counter inactive, BoNT F protease inactive and BoNT A protease inactive.
For Cc1nn(C)c(Cl)c1NC(=O)OCc1ccc(Cl)cc1Cl the results were Anthrax LF inh2 inactive, DUSP3 inh inactive, MazF activator inactive, Autofluor counter 23382, BoNT F protease inactive and BoNT A protease inconclusive.
For Cc1cccn2c(=O)c(/C=C(\C#N)C(=O)NCc3ccco3)c(N3CCCCCC3)nc12 the results were Anthrax LF inh2 inactive, DUSP3 inh inactive, MazF activator inactive, Autofluor counter inactive, BoNT F protease inconclusive and BoNT A protease inactive.
`CCN(Cc1cnn(C)c1)C(=O)c1cc(COc2ccc(F)cc2F)on1` gave Anthrax LF inh2 inactive, DUSP3 inh inactive, MazF activator inactive, Autofluor counter inactive, BoNT F protease inactive and BoNT A protease inactive.
Screening CSCCC(NC(=O)c1ccco1)C(=O)OCC(=O)Nc1sccc1C#N (stereo not given) returned DUSP3 inh inactive.
`C#CCn1c(S(=O)(=O)Cc2ccc(F)cc2)nc(-c2ccccc2)c1-c1ccccc1` gave Anthrax LF inh2 inactive, DUSP3 inh inactive, MazF activator inactive, Autofluor counter 16327, BoNT F protease inactive and BoNT A protease inactive.
For COc1ccccc1C1(CC(=O)N2CCCCC2)CCOC(C(C)C)C1 (stereo not given) the results were Anthrax LF inh2 inactive, DUSP3 inh inactive, MazF activator inactive, Autofluor counter 16312, BoNT F protease inactive and BoNT A protease inactive.
Cc1noc(NS(=O)(=O)c2ccc(NC(=O)CSc3nnc(-c4ccccc4)n3C3CCCCC3)cc2)c1C was read as Anthrax LF inh2 inactive, DUSP3 inh inactive, MazF activator inactive, Autofluor counter 22405, BoNT F protease inactive and BoNT A protease inactive.
CC1(C(=O)O)CCC(C(=O)Nc2ccc3ccccc3c2)C1(C)C (stereo not given) was read as Anthrax LF inh2 inactive, DUSP3 inh inactive, MazF activator inactive, Autofluor counter 22940, BoNT F protease inactive and BoNT A protease inactive.
For C/C(=N\O)c1ccc(N2C(=O)C3CC=C(Cl)CC3C2=O)cc1 (stereo not given) the results were Anthrax LF inh2 inactive, DUSP3 inh inactive, MazF activator inactive, Autofluor counter 16899, BoNT F protease inactive and BoNT A protease inactive.
`O=C(O)C(=O)Nc1ccc(NC(=O)C(c2ccccc2)c2ccccc2)cc1` gave Anthrax LF inh2 inactive, DUSP3 inh inactive, MazF activator inactive, Autofluor counter inactive, BoNT F protease inactive and BoNT A protease inactive.
For COc1ccc2ccccc2c1/C=N/N1C(=O)CSC1=S the results were Anthrax LF inh2 inactive, DUSP3 inh inactive, MazF activator inactive, Autofluor counter inactive, BoNT F protease inactive and BoNT A protease inactive.
For CCOC(=O)CSc1cn2c(n1)CCC2 the results were Anthrax LF inh2 inactive, DUSP3 inh inactive, MazF activator inactive, Autofluor counter 24514, BoNT F protease inactive and BoNT A protease inactive.
For CCOc1ccccc1NC(=O)CSc1nnc(CNC(=O)c2ccccc2F)o1 the results were Anthrax LF inh2 inactive, DUSP3 inh inactive, MazF activator inactive, Autofluor counter inactive, BoNT F protease inactive and BoNT A protease inactive.
For COC(=O)c1ccc(S(=O)(=O)NCCc2ccccc2OC)n1C the results were Anthrax LF inh2 inactive, DUSP3 inh inactive, MazF activator inactive, Autofluor counter inactive, BoNT F protease inconclusive and BoNT A protease inconclusive.
`NC(=O)C1CCN(Cc2nc3ccccc3c(=O)[nH]2)CC1` gave Anthrax LF inh2 inactive, DUSP3 inh inactive, MazF activator inactive, Autofluor counter 23828, BoNT F protease inactive and BoNT A protease inactive.
